GLS inhibitor: glutaminase GLS (human) inhibition. 410,000 compounds, 0.21% hits. GLS enzymatic activity, qHTS titration. O94925. Potency, µM (highest dose often 45.5 µM), without a hit: at the highest dose activity change, negative = inhibition, actives largely listed as inhibitors; further: on the % scale 0 is the no-effect control and ±100 the full control effect
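Assay buffer: 45 mM KH2PO4 pH 8.2, 0.02% Tween-20. hKGA acts on L-glutamine (1 mM solution added); product glutamate is reported by an oxidase/peroxidase Amplex Red coupling, with fluorescence taken at baseline and 30 min.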
JMJD2A Tudor: inhibitors of human JMJD2A Tudor domain; AlphaScreen JMJD2A-Tudor / H3K4me3 peptide binding; Potency, µM (top dose mostly 114 µM), inactives show at the top dose activity change, negative = inhibition, hits mostly inhibitors; 390,000 compounds, 4.4% hits; further: on the % scale 0 is the no-effect control and ±100 the full control effect; nearly all actives have a fitted effect of over 50% in size
HP1b chromo inh: blocks HP1-beta chromodomain binding to methylated histone tails; P83916; AID 540317; 390,000 compounds, 0.56% hits; AlphaScreen HP1-beta / biotin-H3K9me3 peptide binding; Potency, µM (titrated, usually from 114 µM), for inactives: top-dose activity change, negative = inhibition, actives largely listed as inhibitors; further: nearly all actives have a fitted effect of over 70% in size
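HP1-beta protein (50 nM final) preincubated 30 min at room temperature with biotinylated H3(1-18)K9me3 peptide (50 nM) in PBS pH 7.4, 0.01% Tween-20, then compound added for 30 min. AlphaScreen streptavidin donor/nickel chelate acceptor beads (10 ug/mL final), 30 min dark, luminescence read.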
BAZ2B inh: inhibitors of human BAZ2B bromodomain; 360,000 compounds, 4.4% hits; Q9UIF8; Potency, µM (titrated, usually from 114 µM), inactives show at the highest dose activity change, negative = inhibition, most hits filed as inhibitors; AlphaScreen BAZ2B-H3K14Ac peptide displacement; AID 504333; further: on the % scale 0 is the no-effect control and ±100 the full control effect; nearly all actives have a fitted effect of over 60% in size
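Compounds, titrated to a top concentration of 110 uM, were incubated 30 min at room temperature with preformed BAZ2B/acetyl-K14 H3 peptide complex (50 nM each). Proximity signal was measured by AlphaScreen after 20 min with beads.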
G9a inh: inhibitors of human histone lysine methyltransferase G9a; G9a H3K9 monomethylation, AlphaScreen, 2 h; Potency, µM (series often up to 102 µM), without a hit: at the highest dose activity, negative = inhibition, actives largely listed as inhibitors; Q96KQ7; 350,000 compounds, 8.8% hits; AID 504332; further: on the % scale 0 is the no-effect control and ±100 the full control effect; nearly all actives have a fitted effect of over 75% in size
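Compounds were preincubated with 20 nM G9a for 15 min, after which biotinylated H3K9 peptide (500 nM) and SAM (20 uM) started a 2 h room-temperature reaction. Monomethylated product was quantified by antibody-based AlphaScreen chemiluminescence.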
* = called active by the depositor; ? = inconclusive; nt = no result shown; [ ] = another dose, or the depositor's remark. Shown are actives, neighbours in structure and some others; about 10% of the full set was active somewhere. The call rests on the fitted dose curve; in most records, active means well fitted curve in the direction sought with a large enough effect; inconclusive means small, poorly fitted or top-dose-only effect, or another doubt; inactive means no such curve, though single readings can be large; an effect the other way counts as inactive or inconclusive. Potency means the concentration at half of the fitted maximal effect.

SMILES	GLS inhibitor	JMJD2A Tudor	HP1b chromo inh	BAZ2B inh	G9a inh
COc1cc2oc(=O)cc(CN3CCCCC3)c2cc1Cl	16%	nt	nt	nt	nt
CCc1ccc2[nH]c(=O)c(C(c3nnnn3CCOC)N3CCN(c4ccccc4)CC3)cc2c1 (stereo not given)	-1%	?	-3%	-39%	28µM*
Fc1ccc(-c2cc(C(F)(F)F)nc(NCC3CCCO3)n2)cc1 (stereo not given)	-3%	67%	179%	117%	63%[59 µM]
O=C(O)C1CC=CCC1C(=O)NCc1ccccc1 (stereo not given)	1%	-9%	29%	-6%	29%[12.7 µM]
Cc1nnc(SCC(=O)NCc2ccco2)[nH]c1=O	3%	-31%	13%	2%	50µM*
CC(=O)Nc1ccc(-c2csc(NC(C)c3ccccc3)n2)cc1 (stereo not given)	0%	-22%	-8%	?	?
c1ccc(N=c2nc(-c3ccccc3)n(-c3ccccc3)s2)cc1	nt	-33%[57.1 µM]	-26%[57 µM]	nt	nt
Clc1ccccc1CN1CCSCC1	1%	25µM*	?	?	-3%[0.501 µM]
CCCc1cc(C(=O)NNC(=S)NC(C)c2ccccc2)cs1 (stereo not given)	-1%	-23%	8%	-3%	50µM*
Cc1ccc(Sc2ccc(N3CCC(C(=O)Nc4ccc(Cl)cc4)CC3)nn2)cc1	5%	1%	35%	2%	6%[59 µM]
O=C(c1ccc2c(c1)CCN2S(=O)(=O)c1ccccc1)N1CCN(c2ccc(F)cc2)CC1	9%	-33%	7%	-26%	-10%
COc1ccc(Nc2nnc(-c3ccc(O)cc3)c3ccccc23)cc1C(N)=O	7.9µM*	-16%	25%	-14%	-9%
CCCCNC(=O)c1cnc2c(-c3ccc(OCC)c(OCC)c3)c(C)nn2c1-c1ccccc1	-6%	-23%	51%	-8%	0%[59 µM]
O=C(NNC(=S)Nc1ccccc1)Nc1ccccc1	3%	-16%	17%	-24%	nt
COc1cnc(-c2ccccc2)nc1Oc1cccc(C)c1	15%	80%	170%	77%	41%[12.7 µM]
CC(=O)Nc1ccc(NC2=C/C(=N/S(=O)(=O)c3cccs3)c3ccccc3C2=O)cc1	1%	50µM*	50µM*	3.5µM*	45µM*
COc1ccc2ccccc2c1CNC(=O)CC1C(=O)NCCN1CC(C)C (stereo not given)	1%	-20%	16%[57 µM]	-8%	45µM*
Cc1nc(CNS(=O)(=O)c2cccc(F)c2)cs1	1%	-21%	26%	-35%	?
C=CCOc1ccc(/C=C\c2nc(O)c([N+](=O)[O-])c(=O)[nH]2)cc1OC	-19%	-29%	14%	-31%	79µM*
Oc1c(Br)cc(Br)cc1C=Nc1ccc2c(c1)OCCO2	24%	-4%	50%	7%	-39%
COc1ccc(Cn2nnnc2C(c2cc3cc(C)ccc3[nH]c2=O)N2CCN(C)CC2)cc1 (stereo not given)	-13%	-6%	7%	-27%	-12%
Cc1ccccc1Cn1nnc2c1C(=O)c1ccccc1C2=O	-7%	-7%	-2%	nt	nt
COc1ccccc1CNCc1cc(OC)c(OC)c(OC)c1	1%	40µM*	71µM*	79µM*	7.9µM*
Cc1cccc(NC(=O)c2ccc(Cn3nc(N4CCN(c5ccccc5)CC4)ccc3=O)o2)c1C	11%	?	-12%	-29%	?
COc1ccc(-n2ccc(=O)c(C(=O)Nc3ccc(S(=O)(=O)Nc4nccs4)cc3)n2)cc1	1%	56µM*	-11%	?	?
SMILES	GLS inhibitor	JMJD2A Tudor	HP1b chromo inh	BAZ2B inh	G9a inh
Cc1cccc(C(=O)Nc2ccc(N3CC=C(c4ccccc4C)CC3)c(C(=O)O)c2)c1	-28%	?	-7%	45µM*	?
C(=N\Nc1nc(-c2ccccc2)cs1)/c1ccco1	25%	?	?	40µM*	13µM*
COc1cc(CC(=O)OCC(=O)N(C)C2CCCCC2)cc(OC)c1OC	-3%	1%	39%	nt	nt
Cc1ccc(-c2cc(C(=O)NCc3ccco3)c3ccccc3n2)o1	-12%	50µM*	-22%	50µM*	?
O=C(Nc1ccc2c(c1)N(C1CCCC1)C(=O)c1ccccc1S2)c1ccc(F)cc1	-2%	-25%	-8%	-5%	2%[59 µM]
COc1ccc(C(=O)c2c(N)c(C(=O)Nc3cccc(OC)c3)c3ccccn23)cc1	-6%	-22%	6%	0%	28µM*
CCCNC(=O)CSc1c(CCC)cnc2c1c(=O)n(C)c(=O)n2C	?	-15%	37%	1%	-14%[59 µM]
CCOC(=O)c1c(-c2ccc(C)c(C)c2)csc1NC(=O)C1CC=CCC1C(=O)O (stereo not given)	-14%	-16%	14%	-6%	11%
COc1cc(CN2C[C@@H](CO)O[C@@H](n3cnc4c(NC5CCCC5)ncnc43)C2)cc(OC)c1OC	3%	nt	nt	nt	nt
CC1=Nc2ccccc2/C1=C/c1c(C)[nH]c2ccccc12	-5%	56µM*	?	nt	nt
C=C(c1cccc2ccccc12)P(=O)(O)O	3%	?	47%	13%	16µM*
Cc1nnc(N2C(=O)C(O)=C(C(=O)c3ccco3)C2c2ccc(F)cc2)s1 (stereo not given)	4%	56µM*	34%	4%	?
O=C(NCc1cccc(Br)c1)C1CC(c2ccccc2C(F)(F)F)=NO1 (stereo not given)	-10%	-1%	67%	-6%	-9%[12.7 µM]
CC1Cc2cc(S(=O)(=O)CCC(=O)Nc3ccc(F)cc3Cl)ccc2N1C(=O)C1CC1 (stereo not given)	-1%	-1%	40%	-12%	-1%[59 µM]
CC1=C(/C=C/C(=O)O)C(C)(C)CCC1	-1%	-22%	-2%	-30%	-55%[59 µM]
CCN(CC)S(=O)(=O)c1cccc(NC(=O)CCNC(=O)NC23CC4CC(CC(C4)C2)C3)c1	-15%	-27%	8%	-32%	50µM*
C=CCOc1ccccc1CN1CCCCCC1	-2%	1.4µM*	?	?	nt
Cc1ccc(C)c(S(=O)(=O)c2nnn3c2nc(Nc2ccc(F)c(Cl)c2)c2sccc23)c1	-9%	-16%	44%	-9%	0%[59 µM]
O=C(CN1CCN(c2ccc(F)cc2)CC1)c1ccc(O)cc1O	7%	-24%	4%[57 µM]	?	79µM*
O=S(=O)(NC1CCCCC1Nc1ccccc1)c1ccccc1 (stereo not given)	18%	-12%	32%	0%	5%[59 µM]
CCOC(=O)c1noc2nc(C)n(Cc3ccc([N+](=O)[O-])cc3)c(=O)c12	1%	20µM*	-3%[57 µM]	-14%	-4%[59 µM]
COc1ccc(NC(=O)c2ccc(-c3ccc(-c4noc(C)n4)cc3C)cc2)cc1N1CCN(C)CC1	20%	45µM*	?	35µM*	25µM*
Cc1nn(S(=O)(=O)c2ccc(F)cc2)c(C)c1S(=O)(=O)N1CCOCC1	-4%	-12%	5%	?	35µM*
CCOC(=O)C[n+]1c(C)sc2ccc(OC)cc21	31%	50µM*	?	?	1.3µM*
OCC[C@@H]1C[C@H](O)[C@@H](O)[C@@]2(CCc3ccccc3O2)O1	6%	-16%	56%	-24%	79µM*
CCN(CC)CCN(C(=O)CCS(=O)(=O)c1ccccc1)c1nc2cc(OC)c(OC)cc2s1	15%	-9%	36%	-19%	18µM*

Assay outcomes: PubChem, National Center for Advancing Translational Sciences (NCATS)
